Compounds with a hit are over-represented: about 12% of the library has one in this group of screens.
HP1b binding inh: inhibitors of HP1-beta chromodomain binding to methylated histone tails. AlphaScreen HP1-beta / biotin-H3K9me3 peptide binding. Potency, µM (series often up to 114 µM), usual class: inhibitors. actives 0.56% (n = 390,000); also: nearly all actives have a fitted effect of over 70% in size
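AlphaScreen: HP1-beta (50 nM) preformed 30 min with biotin-H3(1-18)K9me3 peptide (50 nM) in PBS pH 7.4, 0.01% Tween-20. Compound added for 30 min at RT, then streptavidin donor/nickel chelate acceptor beads (10 ug/mL) for 30 min.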
Sfp PPTase inh: inhibitors of Bacillus subtilis Sfp phosphopantetheinyl transferase | Q9F4F7 | Biochemical Sfp PPTase activity, qHTS | Potency, µM, usual class: inhibitors | actives 3.5% (n = 310,000) | AID 1490;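 also: the enzyme is Sfp with the accession as filed and its product quenches rhodamine fluorescence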
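Step 1, compound plus 15 nM Sfp-PPTase, 15 min, room temperature. Step 2, add rhodamine-CoA (5 uM) and BHQ-2-YbbR (12.5 uM). Step 3, read 525/598 nm fluorescence at 0 and 30 min.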
JMJD2A Tudor inh: inhibitors of human JMJD2A Tudor domain; AID 504339; actives 4.4% (n = 390,000); Potency, µM (highest dose often 114 µM), actives largely listed as inhibitors; AlphaScreen JMJD2A-Tudor / H3K4me3 peptide binding; also: nearly all actives have a fitted effect of over 50% in size
BAZ2B block: inhibitors of human BAZ2B bromodomain; Potency, µM (top dose mostly 114 µM), actives largely listed as inhibitors; Q9UIF8; actives 4.4% (n = 360,000); AlphaScreen BAZ2B-H3K14Ac peptide displacement; also: nearly all actives have a fitted effect of over 60% in size
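BAZ2B 50 nM plus b-H3(5-23)K14Ac 50 nM, PBS pH 7.4/0.01% Tween-20, 30 min RT; compound added (max 110 uM), 30 min RT; streptavidin donor/Ni-chelate acceptor beads 10 ug/mL final, 20 min dark; AlphaScreen read.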
L3MBTL1 inh: inhibitors of human L3MBTL1; Q9Y468; actives 0.66% (n = 230,000); Potency, µM (highest dose often 57.1 µM), hits mostly inhibitors; AlphaScreen L3MBTL1–H3K9me1 peptide binding; also: nearly all actives have a fitted effect of over 60% in size
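L3MBTL1 (50 nM) pre-complexed 30 min with biotinylated H3(1-15)K9me1 peptide (75 nM), then compounds added for 30 min at room temperature; AlphaScreen streptavidin donor/nickel chelate acceptor beads (10 ug/mL final) read after 30 min dark incubation.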
G9a inh: G9a (human) methyltransferase inhibition | Q96KQ7 | G9a H3K9 monomethylation, AlphaScreen, 2 h | Potency, µM (series often up to 102 µM), usual class: inhibitors | actives 8.8% (n = 350,000); also: nearly all actives have a fitted effect of over 75% in size
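G9a (20 nM) preincubated 15 min RT with compounds, then 500 nM biotinylated H3K9 peptide and 20 uM SAM added; 2 h RT reaction. Monomethyl-H3K9 product detected by AlphaScreen with anti-H3K9me1 antibody, streptavidin donor and anti-rabbit IgG acceptor beads.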
Of the large screens only hits and unclear results are named; the others gave an inactive call; ! = repeats disagree. Calls follow the shape of the dose curve; as a rule, active = well fitted curve in the direction sought with a large enough effect; inconclusive = small, poorly fitted or top-dose-only effect, or another doubt; inactive = no such curve, though single readings can be large; an effect the other way counts as inactive or inconclusive.

COCCN(C(=O)COC(=O)c1cc(C)oc1C)c1c(N)n(Cc2ccccc2)c(=O)[nH]c1=O	none (no result: Sfp PPTase inh)
N#C/C(=N\Nc1ccccc1)C(N)=S	Sfp PPTase inh 18µM, JMJD2A Tudor inh 22µM, BAZ2B block inconclusive, G9a inh 1.6µM
O=C(COC(=O)c1cccnc1Cl)Nc1ccccc1OC(F)F	none
CCn1c(CSc2nnc(C)n2-c2ccccc2)nc2cc(S(=O)(=O)N(C)C)ccc21	none
COc1ccc(NC(=S)NNC(=O)CNc2ccc(Cl)cc2)cc1	Sfp PPTase inh 79.4µM, BAZ2B block inconclusive, G9a inh 10µM
COC(=O)C1=C(C)N(Cc2ccccc2)C(=NCCc2cccnc2)N[C@H]1c1ccccc1	JMJD2A Tudor inh inconclusive, BAZ2B block 56µM, G9a inh 32µM!
Cc1ccc2nc(N3CCN(C(=O)C4COc5ccccc5O4)CC3)sc2c1 (stereo not drawn)	none (no result: Sfp PPTase inh, L3MBTL1 inh)
COC(=O)C1=C(C(=O)OC)[C@@H]2N(C)c3ccccc3[C@@]23C[C@@H](C(=O)OC)N(S(=O)(=O)c2ccc(C#N)cc2)C3=N1	none (no result: HP1b binding inh, JMJD2A Tudor inh, BAZ2B block, L3MBTL1 inh, G9a inh)
Cc1ccc(S(=O)(=O)Nc2cc(C)c(O)c(Sc3n[nH]c(C)n3)c2)cc1	HP1b binding inh inconclusive, Sfp PPTase inh 70.8µM, JMJD2A Tudor inh 11.2µM, G9a inh 7.08µM (no result: L3MBTL1 inh)
CC(C)(C)OC(=O)NCC(=O)NNC(=O)c1nc2ccccc2[nH]1	none (no result: HP1b binding inh, Sfp PPTase inh, BAZ2B block, L3MBTL1 inh, G9a inh)
COc1cccc([C@@H]2Oc3ccc(Br)cc3C[C@H]2OC(=O)Nc2ccc(OC(F)F)cc2)c1	none (no result: HP1b binding inh, JMJD2A Tudor inh, BAZ2B block, L3MBTL1 inh, G9a inh)
O=C(O)C(C1CCCCC1)C1(O)CCCC1 (stereo not drawn)	none (no result: Sfp PPTase inh, BAZ2B block, L3MBTL1 inh, G9a inh)
NC1=NC(c2cn(-c3ccccc3)nc2-c2cccs2)n2c(nc3ccccc32)N1 (stereo not drawn)	Sfp PPTase inh 45µM, JMJD2A Tudor inh inconclusive (no result: L3MBTL1 inh)
CC1CCC/C(=C\Nc2ccc3c(c2)OCO3)C1=O (stereo not drawn)	Sfp PPTase inh inconclusive, JMJD2A Tudor inh 100µM, BAZ2B block inconclusive, G9a inh 8.91µM
COc1cccc(/C=C2\N=C(C3CCCCC3)OC2=O)c1OC	none (no result: L3MBTL1 inh)
Cn1nnnc1Sc1ncnc2scc(-c3ccccc3C#N)c12	none (no result: HP1b binding inh, Sfp PPTase inh, BAZ2B block, L3MBTL1 inh, G9a inh)
COc1ccc(C)cc1NS(=O)(=O)c1ccc2c3c(cccc13)C(=O)N2	JMJD2A Tudor inh 56µM (no result: Sfp PPTase inh, L3MBTL1 inh)
CN(C)c1ncc2nc(-c3ccccc3)c(=O)n(C[C@H]3CCCO3)c2n1	none (no result: HP1b binding inh, JMJD2A Tudor inh, BAZ2B block, L3MBTL1 inh)
CCc1nnc(NCC(=O)N2CCc3ccccc32)s1	BAZ2B block inconclusive, G9a inh 14µM
COCCN1C(=O)C(=O)/C(=C(/O)c2cccc(OC)c2)C1c1ccncc1 (stereo not drawn)	JMJD2A Tudor inh inconclusive, G9a inh 50µM
COc1ccc(N2CC(c3nc(-c4ccccc4C)no3)CC2=O)cc1Cl (stereo not drawn)	none (no result: Sfp PPTase inh, L3MBTL1 inh)
COc1ccc(C2C(C(C)=O)=C(C)N=c3s/c(=C\c4ccco4)c(=O)n32)c(OC)c1 (stereo not drawn)	HP1b binding inh inconclusive, Sfp PPTase inh 50µM, JMJD2A Tudor inh 32µM, L3MBTL1 inh inconclusive, G9a inh 11µM (no result: BAZ2B block)
S=c1[nH]nc(-c2ccco2)n1/N=C/C=C/c1ccco1	HP1b binding inh inconclusive, JMJD2A Tudor inh 3.5µM, BAZ2B block inconclusive, G9a inh 1.4µM
O=C(NN=C1c2ccccc2-c2ccccc21)c1ccccc1	Sfp PPTase inh inconclusive, BAZ2B block 28µM, L3MBTL1 inh 3.2µM, G9a inh 10µM
CCOC(=O)COc1ccc(/C=C/[N+](=O)[O-])c(OCC(=O)OCC)c1	G9a inh 71µM
CC(Cc1cccs1)NC(=O)CCCn1nnnc1CN1CCOCC1 (stereo not drawn)	none (no result: L3MBTL1 inh, G9a inh)
O=C(c1ccc(Br)cc1)c1cc2ccc(O)cc2oc1=O	Sfp PPTase inh inconclusive, JMJD2A Tudor inh inconclusive, G9a inh 71µM (no result: L3MBTL1 inh)
Cc1ccc(S(=O)(=O)NCC(=O)OCC(=O)Nc2ccc3c(c2)OCCO3)cc1	none (no result: Sfp PPTase inh)
Cc1ccc(-c2cnc(SCC(=O)N3CCCc4ccccc43)n2C)cc1	HP1b binding inh inconclusive, JMJD2A Tudor inh inconclusive, BAZ2B block 28µM, L3MBTL1 inh inconclusive, G9a inh 11µM
CC1(C)CC(=O)C2=C(C1)NC(Nc1nc3ccccc3o1)=NC2c1cccc(O)c1 (stereo not drawn)	none (no result: Sfp PPTase inh, BAZ2B block, L3MBTL1 inh, G9a inh)
CN(C(=O)c1ccc(S(=O)(=O)c2cccc(Cl)c2)c([N+](=O)[O-])c1)C1CCCCC1	JMJD2A Tudor inh inconclusive, G9a inh 32µM
COc1ccc(S(=O)(=O)Nc2c(C(=O)O)[nH]c3ccc(OC)cc23)cc1	JMJD2A Tudor inh 20µM, BAZ2B block inconclusive, G9a inh 7.9µM (no result: L3MBTL1 inh)
CC1CN(C(=S)NC(=O)c2ccc([N+](=O)[O-])cc2)CC(C)O1 (stereo not drawn)	G9a inh 40µM
N#Cc1nc(-c2ccccc2)oc1N1CCCCC1	G9a inh inconclusive
